Results taken from PubChem BioAssay AID651813 (National Center for Advancing Translational Sciences (NCATS), 2012).
Screen size: about 2,100 compounds; about 1,100 (52%) were called active. Inconclusive results (about 27%) are left out. So high a share suggests a set chosen from earlier hits. The list shows a part of the results. A number with no mark means an inactive call. Calls follow the shape of the dose curve; as a rule, active = well fitted inhibition curve with a large enough effect; inconclusive = small, poorly fitted or top-dose-only effect; inactive = no such curve, though single readings can be large or run the other way.

Molecular target: DNA dC->dU-editing enzyme APOBEC-3G (Homo sapiens) (UniProt Q9HC16)
Assay: qHTS for inhibitors of Vif-A3G interactions: Cherry picks counterscreen;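 also: hits raise yellow fluorescence by blocking Vif-driven A3G-eYFP degradation; nearly all actives have a fitted effect of over 70% in size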;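 as to max response: max response given as percent of control signal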
Settings: HeLa A3G-eYFP + Vif (tagged APOBEC3G with the HIV-1 protein that degrades it), eYFP fluorescence, 24 h
How it was run: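 Readout is eYFP fluorescence (488 nm excitation, 500-530 nm emission) measured on Acumen Explorer after 24 h compound exposure, several concentrations, at 37 deg C. Cells: HeLa stably co-expressing Vif and C-terminally eYFP-tagged A3G; MG132 positive control.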
Potency is read from the fitted curve at half-maximal effect.

Chain of DNA dC->dU-editing enzyme APOBEC-3G (Homo sapiens) (Q9HC16 whole entry, looked up): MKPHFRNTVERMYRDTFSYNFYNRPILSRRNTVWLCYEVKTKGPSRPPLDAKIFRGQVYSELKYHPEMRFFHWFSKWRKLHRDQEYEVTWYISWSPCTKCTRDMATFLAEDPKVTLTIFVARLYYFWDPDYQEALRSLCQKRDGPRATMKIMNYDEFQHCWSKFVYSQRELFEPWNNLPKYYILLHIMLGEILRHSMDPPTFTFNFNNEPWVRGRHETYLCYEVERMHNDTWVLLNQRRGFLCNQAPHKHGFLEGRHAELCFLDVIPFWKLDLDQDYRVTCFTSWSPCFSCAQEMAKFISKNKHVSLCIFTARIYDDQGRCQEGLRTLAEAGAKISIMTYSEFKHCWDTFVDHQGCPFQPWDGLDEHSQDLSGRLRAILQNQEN

Row | SMILES | Potency | max response [%]
1 | COC(=O)c1c(-c2ccccc2Cl)noc1/C=C/N(C)C | – | 16.3
2 | COc1ccc2nc(N3C(=O)/C(=C/c4ccccc4)NC3=S)sc2c1 | 11.6 µM (active) | –
3 | CC1(C)Cc2nc3sc4c(=O)n(CC(=O)NCc5ccccc5)cnc4c3cc2CO1 | 3.96 µM (active) | –
4 | Cc1cc([N+](=O)[O-])ccc1-c1ccc(/C=N/NC(=O)c2ccc(Br)o2)o1 | 20.6 µM (active) | –
5 | COc1cc2c(cc1OC)C(C)N(C(=O)c1cc(C)on1)CC2 (centres undefined) | 0.704 µM (active) | –
6 | Cc1ccc(S(=O)(=O)c2cc3ccccc3oc2=Nc2ccc3c(c2)OCO3)cc1 | – | 12.1
7 | Clc1ccc2c(c1)C(C1=NCCN1)c1ccccc1CS2 (centres undefined) | 3.14 µM (active) | –
8 | O=C(Nc1ccc(Cl)cn1)c1cccc(S(=O)(=O)N2CCCCCC2)c1 | – | 1.56
9 | CN(C)S(=O)(=O)c1ccc(N2CCCC2)c(C(=O)N2CCN(S(=O)(=O)c3ccc(F)c(F)c3)CC2)c1 | – | 9.68
10 | Cc1ccc(NC(=S)N/N=C2\CCCCC2C)cc1 (centres undefined) | – | -4.1
11 | O=C(Nc1ccc2c(c1)OCCO2)C(=O)c1c[nH]c2ccccc12 | 6.27 µM (active) | –
12 | Cc1cc(-c2ccccc2)c2c3c(c(-c4ccccc4)n2n1)c(=O)n(C)c(=O)n3C | – | 9.15
13 | COc1ccc2cc(-c3nc(Cl)c4c5c(sc4n3)CC(C)CC5)c(=O)oc2c1 (centres undefined) | 20.6 µM (active) | –
14 | CCC(=Nc1ccccc1O)C1=C(O)CC(c2ccccc2)CC1=O (centres undefined) | – | 16.4
15 | Cc1cc(/C=C2\SC(=S)N(C)C2=O)c(C)n1-c1ccccc1O | 18.4 µM (active) | –
16 | COc1ccc(-c2nnc(NC(=O)c3ccc([N+](=O)[O-])o3)o2)c(OC)c1 | – | -27.9
17 | CCOc1ccccc1NC(=O)Cn1nnc(C(=O)NCc2cccs2)c1N | 0.651 µM (active) | –
18 | O=C(NCCc1ccccc1Cl)c1ccc(Cn2c(=O)c3cccn3c3cccnc32)cc1 | 14.6 µM (active) | –
19 | CC(/C=C/c1ccc(N(C)C)cc1)=N\N=C(/N)SC1CC(=O)N(c2ccc(C(=O)O)cc2)C1=O (centres undefined) | – | -29.3
20 | CCSc1ncc(Cl)c(C(=O)N2CCN(c3ccccc3OC)CC2)n1 | 4.61 µM (active) | –
21 | OCC[n+]1ccc(/C=C/c2c[nH]c3ccccc23)cc1 | 18.4 µM (active) | –
22 | O=C1NC(c2ccccc2Br)=N/C1=C\c1ccco1 | – | -4.52

Row | SMILES | Potency | max response [%]
23 | CC(=O)N1CCc2nc3sc(C(=O)c4ccc(F)cc4)c(N)c3c(C(F)(F)F)c2C1 | 18.4 µM (active) | –
24 | O=C(N/N=C/c1ccc(Cl)cc1)c1cc2c(s1)-c1ccccc1CC2 | 7.04 µM (active) | –
25 | COc1cc(N2CCCC2)c(OC)cc1/C=C1/NC(=S)NC1=O | – | 60.5
26 | N#Cc1c(C(F)(F)F)cc(-c2ccccc2)nc1SCc1nc(N)nc(N2CCOCC2)n1 | 2.91 µM (active) | –
27 | COc1cc(/C=C2/SC(=S)N(CCC(=O)Nc3ccccc3)C2=O)cc(OC)c1OC | 20.6 µM (active) | –
28 | C=CCN1C(=O)c2ccc(C(=O)N(CC(C)C)c3c(N)n(CCCC)c(=O)[nH]c3=O)cc2C1=O | – | 1.27
29 | N#Cc1cccn1-c1nccc(-c2cccs2)n1 | 8.86 µM (active) | –
30 | CCn1c(O)c(/C=N/NC(=O)c2ccncc2)c(=O)n(CC)c1=S | – | -1.22
31 | C/C(=N\NC(=O)c1cc(C)nc2ccccc12)c1ccncc1 | – | -20.6
32 | COc1ccc(C2C(C#N)=C(N)Oc3cc(N)ccc32)cc1OC (centres undefined) | 9.94 µM (active) | –
33 | CCN(CC)c1cc(C)c(/C=C/c2ccnc3ccccc23)cc1C | 16.4 µM (active) | –
34 | Cc1ccccc1OCCc1c(C)[nH]c(=S)[nH]c1=O | 2.5 µM (active) | –
35 | O=c1[nH]ncc2c3ccccc3n(Cc3cccc(Cl)c3)c12 | 18.4 µM (active) | –
36 | COc1ccc(C2=NOC(C(=O)NCc3cccs3)C2)cc1OC (centres undefined) | 7.9 µM (active) | –
37 | COc1ccc(NC(=O)c2cccc3ccccc23)cc1 | 15.8 µM (active) | –
38 | Cc1cc(C(F)(F)F)c(C#N)c(SCC(=O)Nc2nc3ccccc3s2)n1 | 18.4 µM (active) | –
39 | COC(=O)c1cc(NC(=O)c2ccccc2)c(=O)oc1/C=C/Nc1ccc(Oc2ccccc2)cc1 | – | 11.8
40 | CC(=O)Nc1cccc(-c2ccnc3c2CC(C(=O)NCc2cccs2)O3)c1 (centres undefined) | 2.23 µM (active) | –
41 | O=[N+]([O-])c1ccc(N=Nc2ccc(O)c3ccccc23)cc1 | 11.2 µM (active) | –
42 | O=C1S/C(=C\c2ccc(N3CCOCC3)o2)C(=O)N1c1ccccc1 | 1.98 µM (active) | –
43 | COc1ccc(NC(=O)COC(=O)c2cc(OC)c(OC)cc2NC(=O)c2ccco2)cc1OC | – | 9.25
44 | Clc1ccccc1/C=N/NC1=Nc2cccc3cccc1c23 | 9.2 µM (active) | –
